# Assay results: ChEMBL document CHEMBL4513216, “Probing the Open Global Health Chemical Diversity Library for Multistage-Active Starting Points for Next-Generation Antimalarials” (ACS Infect Dis, 2020)
# In all, about 69,000 compounds went through this assay and about 8,600 (12%) showed an effect of 50% or more. The entries come from a sample that favours strong results as a whole.
# Tested on: Plasmodium berghei
# Assay: Screen against P. berghei liver stage (PbLuc), transformed with Luciferase, at 10uM
# Type: functional, HepG2
# Details: tested at 10 uM
row,Compound,INHIBITION [%]
1,Cc1cccc(CC2CCCN(C(=O)Cc3csc(C)n3)C2)n1 (stereo not drawn),-8.12
2,CCCc1nc(C)c(C(=O)NCCn2nc3ccccn3c2=O)s1,52.8
3,NC(=O)c1ccc(C2CCCN2C(=O)Cn2nc3ccccc3n2)s1 (stereo not drawn),19.4
4,Cc1ccc(C)c(OCCN2CCC(N3CCNC3=O)CC2)c1,38.1
5,O=C(O)[C@@H]1CN(C(=O)CSCCN2CCCC2)C[C@H]1c1ccccc1,39.3
6,Cc1ccc(OCCC(=O)N2CCOCC2c2ncon2)cc1C (stereo not drawn),21.6
7,Cc1cc(NC2CCC(=O)N(C)C2)n2nccc2n1 (stereo not drawn),-41.8
8,COc1cc(-c2cccc3c2OC(CN)C3)ccc1O (stereo not drawn),50.8
9,Cc1nc(C)n(C2CCCN(C(=O)CCn3cncn3)C2)n1 (stereo not drawn),14.9
10,COc1nn(C)c2c1CCCN(C(=O)c1cccc(C)n1)C2,31.2
11,CN(C)C(=O)c1nnc2ccc(N3CCOCC3)cc2n1,-13.9
12,CNC(=O)c1ccc(OC)c(NCc2noc(-c3cccs3)n2)c1,10
13,CCCC(=O)Nc1cccc(C(=O)N(C)CCCC2CCCO2)c1 (stereo not drawn),33.7
14,Cc1noc(C)c1-c1nc(C2CCCN(C(=O)C(C)C)C2)ccc1CO (stereo not drawn),48.1
15,c1ccc(Cc2noc(CN3CCOC(Cn4cccn4)C3)n2)cc1 (stereo not drawn),24
16,Cc1c(C(C)NC(=O)C2CCCC2)cnn1C (stereo not drawn),-8.87
17,CCNc1ncc(C(=O)NCc2ccc3nsnc3c2)cn1,31.9
18,Cc1cccc(CNC2CCCc3c2cnn3C)c1 (stereo not drawn),25.1
19,Cn1nnc(NCc2ccc(-c3ccc(Cl)cc3)o2)n1,49.7
20,Cn1ccnc1-c1nccn1-c1cccc(CN2CCCC2)c1,39.9
21,Cc1nc(N2CCCC2)nc2c1CCN(C(=O)C1CCCCC1)CC2,-42.8
22,Cc1ccoc1C(=O)N1CC[C@@]2(C[C@H](NS(C)(=O)=O)CCO2)C1,18.5
23,CC(C)c1n[nH]c(C2CN(C(=O)COCC(F)(F)F)CCO2)n1 (stereo not drawn),31.6

row,Compound,INHIBITION [%]
1,CCCN1CCC2(CC1)COc1ccccc1S(=O)(=O)N(CC1CC1)C2,-17.1
2,CC(C)N1CCC(C(=O)N(C)CC(=O)c2ccc(O)cc2)CC1,23.6
3,Nc1nccc(NCc2cc3n(n2)CCCN(C(=O)C2CCC2)C3)n1,28.5
4,COCCN1CCC2(CC1)CC(COC)N(c1ncccn1)C2 (stereo not drawn),23.5
5,Cc1cc(NC(=O)NCc2cccnc2OC2CCCC2)n(C)n1,50.3
6,O=C(c1cccc(F)c1)N1CC[C@H]2[C@H]1CCN2CC1CCOCC1,59
7,Cc1nc(NCc2noc(C3CCCO3)n2)c2sccc2n1 (stereo not drawn),75.4
8,NC(=O)Cn1cnc2nc3n(c2c1=O)CCC3,-17
9,COc1ccc2c(ccn2CCN)c1,34.7
10,COc1ccccc1C1CNC(=O)c2nc(-c3cnn(C)c3)[nH]c2C1 (stereo not drawn),-36.5
11,Cc1cc(N2CCCC2c2cc(Nc3cnccn3)nc(C)n2)ncn1 (stereo not drawn),-50.2
12,Cc1cc(S(C)(=O)=O)c(C)c(S(=O)(=O)NCC2CCCO2)c1 (stereo not drawn),48.4
13,COCc1cccc(S(=O)(=O)NCc2cnn(C)c2C)c1,-25.8
14,CN(C)C(=O)[C@H]1C[C@H]2[C@H](CCN2Cc2ccc3c(c2)OCO3)O1,18.5
15,CC(C)CC(=O)N1CCC2(CC1)COCCN2Cc1ccc(F)cc1,56.7
16,CCN1CCCC1CN(Cc1ccoc1)CC1CCN(CCOC)CC1 (stereo not drawn),53.7
17,CC(C)N1CCc2nnc(COc3cncnc3)n2CC1,-2.25
18,Cc1cnn(C2CN(CC(O)c3ccc(F)cc3)C2)c1 (stereo not drawn),-30.1
19,COc1ccc(NC(C)C(=O)NCCc2cccs2)cc1F (stereo not drawn),38.5
20,Cc1nccc([C@@H]2C[C@@H]3CCN(Cc4cccs4)C[C@H]3O2)n1,-32.6
21,COCC(C)NC(=O)c1cn(C(C)C)cc2c(=O)[nH]nc1-2 (stereo not drawn),22
22,COc1ncccc1CNC1CCc2c(ccc(=O)n2CC2CC2)C1 (stereo not drawn),55.7
23,COCCN(C)C(C(=O)O)c1ccc(F)c(C)c1 (stereo not drawn),14

row,Compound,INHIBITION [%]
1,CN(C)c1cc(C(=O)Nc2cccnc2N2CCSCC2)ccn1,2.97
2,CC(C)c1noc(CCC(=O)NC2CCS(=O)(=O)C2)n1 (stereo not drawn),-12.2
3,CC(C)c1noc(C(C)S(=O)(=O)CC(=O)N2CCCC2)n1 (stereo not drawn),37.9
4,Cc1nc(CN2CCC3(CC2)NC(=O)CC3c2ccncc2)cs1 (stereo not drawn),45.7
5,CS(=O)(=O)N1C[C@H]2CC[C@@H](C1)N(C(=O)CCc1ccsc1)C2,-34.8
6,CNC(C)Cc1ccccc1Sc1ccc(O)cc1 (stereo not drawn),-2.39
7,O=C(c1cnco1)N1CCCC(Cc2nccs2)C1 (stereo not drawn),26.9
8,Cn1cc(-c2cc(-c3cnn(C)c3)n(CC(=O)NC3CC3)n2)cn1,44.3
9,CCc1nc(CN2CCN(C(=O)Cc3c(C)noc3C)CC2)cs1,50.4
10,Cc1cnn(CCNCc2nnc(-c3ccccc3)o2)c1,31.3
11,O=C(CC1CC1)N[C@@H]1CN(c2ncccn2)C[C@@H]2CCCO[C@@H]21,-29.3
12,CCNC(=O)N1CCC(NC(=O)NCCc2ccc(C)cc2C)C1 (stereo not drawn),51.7
13,Cc1cc(NC(C)c2nncn2C2CCCC2)n2nc(C)c(C)c2n1 (stereo not drawn),32.1
14,CC(Nc1cccc(CN2CCOC2=O)c1)C(=O)Nc1ccccc1 (stereo not drawn),35.4
15,COc1ccc(-c2nc(C3CCNCC3)cc3c2ncn3C)cc1,53
16,NC(=O)C(CNC(=O)Cc1ccc(F)cc1)Cc1ccc(F)cc1 (stereo not drawn),29.2
17,COc1ccc(OC)c(C2SCC(=O)Nc3n[nH]cc32)c1 (stereo not drawn),70.6
18,COCC(=O)N1CCN(C)C(=O)C(Cc2ccc(-c3cccs3)cc2)C1 (stereo not drawn),6.26
19,O=C(c1ccc2sccc2c1)N1CCC(C(=O)O)(n2cccn2)CC1,-16.6
20,CCC(=O)N1CCN(c2cc(N(C)C)cnn2)CC1,-15.6
21,O=C(C1CCOC1)N1CCc2ncnc(NC3CCC3)c2CC1 (stereo not drawn),51.3
22,COC1COC2(CCN(C(=O)c3cocn3)CC2)C1 (stereo not drawn),39.4
